Test results: PubChem BioAssay AID1159580 (chemical genetic matrix, 2015)
The campaign covered roughly 5,500 compounds. About 2,000 (36%) were called active. Another 18% or so got no clear call; they are omitted. Cut-off read from the data, not from the text of the source: active = normalized growth mostly below about 0.91 (no sharp cut-off); inconclusive = no clear call, values can overlap the other calls; inactive = mostly above about 0.92. This is one part of the list.

Assay: chemical genetic growth profiling, strain panel (AID 1159580);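 note: tested at 20 µM; growth read once vehicle control cultures reached saturation at 30 °C; 1 = growth at the plate median or of vehicle wells; lower values mean less growth of the strain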
Conditions: growth OD

Measured: normalized growth

OC(Cn1cncn1)(Cn1cncn1)c1ccc(F)cc1F
active: S. cerevisiae deletion strains, locus YLR039C, strain RIC1, stronger effect = lower value 0.635 | S. cerevisiae deletion strains, locus YLR262C, strain YPT6 (second series), stronger effect = lower value 0.465 | S. cerevisiae deletion strains, locus YPL106C, strain sse1, stronger effect = lower value 0.341
inactive: S. cerevisiae deletion strains, locus YJL187C, strain SWE1, stronger effect = lower value 1 | S. cerevisiae deletion strains, locus YJR043C, strain POL32, stronger effect = lower value 0.988 | S. cerevisiae deletion strains, locus YJR075W, strain HOC1, stronger effect = lower value 1.01 | S. cerevisiae deletion strains, locus YKL009W, strain mrt4, stronger effect = lower value 0.994 | S. cerevisiae deletion strains, locus YKL068W, stronger effect = lower value 0.996 | S. cerevisiae deletion strains, locus YKL085W, strain MDH1 (second series), stronger effect = lower value 0.985 | S. cerevisiae deletion strains, locus YKL085W, strain MDH1, stronger effect = lower value 0.985 | S. cerevisiae deletion strains, locus YKL160W, strain elf1, stronger effect = lower value 0.992 | S. cerevisiae deletion strains, locus YKL190W, strain CNB1, stronger effect = lower value 0.997 | S. cerevisiae deletion strains, locus YKR001C, strain vps1, stronger effect = lower value 1.05 | S. cerevisiae deletion strains, locus YKR026C, strain gcn3, stronger effect = lower value 0.999 | S. cerevisiae deletion strains, locus YKR091W, strain srl3, stronger effect = lower value 1.01 | S. cerevisiae deletion strains, locus YLL001W, strain dnm1, stronger effect = lower value 1.01 | S. cerevisiae deletion strains, locus YLL026W, stronger effect = lower value 0.999 | S. cerevisiae deletion strains, locus YLL041C, strain sdh2, stronger effect = lower value 1.01 | S. cerevisiae deletion strains, locus YLR027C, strain aat2, stronger effect = lower value 1 | S. cerevisiae deletion strains, locus YLR058C, strain SHM2, stronger effect = lower value 1 | S. cerevisiae deletion strains, locus YLR102C, strain apc9, stronger effect = lower value 1 | S. cerevisiae deletion strains, locus YLR221C, strain rsa3, stronger effect = lower value 0.996 | S. cerevisiae deletion strains, locus YLR258W, strain gsy2, stronger effect = lower value 1 | S. cerevisiae deletion strains, locus YLR262C, strain YPT6, stronger effect = lower value 0.634 | S. cerevisiae deletion strains, locus YLR268W, strain sec22, stronger effect = lower value 0.969 | S. cerevisiae deletion strains, locus YLR320W, strain mms22, stronger effect = lower value 0.956 | S. cerevisiae deletion strains, locus YLR330W, strain CHS5, stronger effect = lower value 0.99 | S. cerevisiae deletion strains, locus YLR342W, strain FKS1 (second series), stronger effect = lower value 1 | S. cerevisiae deletion strains, locus YLR342W, strain FKS1, stronger effect = lower value 1.01 | S. cerevisiae deletion strains, locus YLR357W, strain rsc2, stronger effect = lower value 1.02 | S. cerevisiae deletion strains, locus YLR370C, strain arc18, stronger effect = lower value 1 | S. cerevisiae deletion strains, locus YLR371W, strain rom2, stronger effect = lower value 1 | S. cerevisiae deletion strains, locus YLR384C, strain iki3, stronger effect = lower value 1 | S. cerevisiae deletion strains, locus YLR418C, strain cdc73, stronger effect = lower value 1.01 | S. cerevisiae deletion strains, locus YML016C, strain PPZ1, stronger effect = lower value 0.998 | S. cerevisiae deletion strains, locus YML032C, strain rad52, stronger effect = lower value 0.995 | S. cerevisiae deletion strains, locus YML120C, strain ndi1, stronger effect = lower value 1 | S. cerevisiae deletion strains, locus YML124C, strain tub3, stronger effect = lower value 1 | S. cerevisiae deletion strains, locus YMR058W, strain fet3, stronger effect = lower value 0.987 | S. cerevisiae deletion strains, locus YMR078C, strain ctf18, stronger effect = lower value 0.992 | S. cerevisiae deletion strains, locus YMR125W, strain sto1, stronger effect = lower value 1.03 | S. cerevisiae deletion strains, locus YMR129W, stronger effect = lower value 1.01 | S. cerevisiae deletion strains, locus YMR205C, strain PFK2, stronger effect = lower value 0.988 | S. cerevisiae deletion strains, locus YMR223W, strain ubp8, stronger effect = lower value 0.98 | S. cerevisiae deletion strains, locus YMR231W, strain pep5, stronger effect = lower value 0.943 | S. cerevisiae deletion strains, locus YMR263W, strain SAP30, stronger effect = lower value 0.988 | S. cerevisiae deletion strains, locus YMR307W, strain GAS1, stronger effect = lower value 1.25 | S. cerevisiae deletion strains, locus YNL067W, strain RPL9B, stronger effect = lower value 1.03 | S. cerevisiae deletion strains, locus YNL071W, strain lat1, stronger effect = lower value 1 | S. cerevisiae deletion strains, locus YNL128W, strain TEP1, stronger effect = lower value 0.965 | S. cerevisiae deletion strains, locus YNL209W, strain ssb2, stronger effect = lower value 1.01 | S. cerevisiae deletion strains, locus YNL233W, strain BNI4, stronger effect = lower value 1.01 | S. cerevisiae deletion strains, locus YNL248C, strain rpa49, stronger effect = lower value 0.994 | S. cerevisiae deletion strains, locus YNL250W, strain rad50, stronger effect = lower value 0.976 | S. cerevisiae deletion strains, locus YNL271C, strain bni1, stronger effect = lower value 0.98 | S. cerevisiae deletion strains, locus YNL298W, strain CLA4, stronger effect = lower value 0.958 | S. cerevisiae deletion strains, locus YNL307C, strain MCK1, stronger effect = lower value 1.01 | S. cerevisiae deletion strains, locus YNL322C, strain KRE1 (second series), stronger effect = lower value 0.996 | S. cerevisiae deletion strains, locus YNR049C, strain mso1, stronger effect = lower value 1.01 | S. cerevisiae deletion strains, locus YNR052C, strain pop2, stronger effect = lower value 0.979 | S. cerevisiae deletion strains, locus YOL006C, strain TOP1, stronger effect = lower value 0.971 | S. cerevisiae deletion strains, locus YOL012C, strain htz1 1.07 | S. cerevisiae deletion strains, locus YOL147C, strain pex11, stronger effect = lower value 1.01 | S. cerevisiae deletion strains, locus YOR001W, strain rrp6, stronger effect = lower value 0.994 | S. cerevisiae deletion strains, locus YOR061W, strain CKA2, stronger effect = lower value 1 | S. cerevisiae deletion strains, locus YOR069W, strain VPS5, stronger effect = lower value 0.992 | S. cerevisiae deletion strains, locus YOR070C, strain gyp1, stronger effect = lower value 0.998 | S. cerevisiae deletion strains, locus YOR080W, strain dia2, stronger effect = lower value 0.987 | S. cerevisiae deletion strains, locus YOR083W, strain WHI5, stronger effect = lower value 0.997 | S. cerevisiae deletion strains, locus YOR106W, strain vam3, stronger effect = lower value 0.964 | S. cerevisiae deletion strains, locus YOR136W, strain idh2, stronger effect = lower value 0.979 | S. cerevisiae deletion strains, locus YOR144C, strain elg1, stronger effect = lower value 1 | S. cerevisiae deletion strains, locus YOR184W, strain ser1, stronger effect = lower value 0.964 | S. cerevisiae deletion strains, locus YOR265W, strain rbl2, stronger effect = lower value 1 | S. cerevisiae deletion strains, locus YOR270C, strain vph1, stronger effect = lower value 0.977 | S. cerevisiae deletion strains, locus YOR290C, strain snf2, stronger effect = lower value 1.01 | S. cerevisiae deletion strains, locus YOR316C, strain cot1, stronger effect = lower value 0.991 | S. cerevisiae deletion strains, locus YPL051W, strain arl3, stronger effect = lower value 0.995 | S. cerevisiae deletion strains, locus YPL078C, strain atp4, stronger effect = lower value 0.992 | S. cerevisiae deletion strains, locus YPL240C, strain hsp82, stronger effect = lower value 0.998 | S. cerevisiae deletion strains, locus YPL241C, strain CIN2, stronger effect = lower value 0.997 | S. cerevisiae deletion strains, locus YPR119W, strain clb2, stronger effect = lower value 0.988 | S. cerevisiae deletion strains, locus YPR141C, strain kar3, stronger effect = lower value 0.989 | S. cerevisiae deletion strains, locus YPR163C, strain tif3, stronger effect = lower value 0.995 | S. cerevisiae deletion strains, locus YPR167C, strain met16, stronger effect = lower value 0.98 | S. cerevisiae deletion strains, strain wtn01, stronger effect = lower value 0.981 | S. cerevisiae strains, strain wild type, stronger effect = lower value 1
